Screens (PubChem BioAssay)
FMDV inh: High Throughput Screening for Foot and Mouth Disease Virus Antivirals; FMDV antiviral cell-based qHTS; Potency, µM (top dose mostly 57.9 µM), for the others: top-dose activity change, negative = inhibition, most hits filed as inhibitors; hit rate 1.2% among 410,000; AID 1159524, 2015; calls by dose curve; tested in HEK293T cells; further: read-out not given here; potency means the concentration at half of the fitted maximal effect; on the % scale 0 is the no-effect control and ±100 the full control effect; nearly all actives have a fitted effect of over 45% in size
MARV entry inh: qHTS for inhibitors of binding or entry into cells for Marburg Virus; Marburg virus pseudotyped entry inhibition, cell reporter; Potency, µM (doses to about 37.8 µM), without a hit: at the highest dose activity change, negative = inhibition, most hits filed as inhibitors; hit rate 1.8% among 300,000; AID 540276, 2011; calls by dose curve; tested in HEK293 cells; further: potency means the concentration at half of the fitted maximal effect; on the % scale 0 is the no-effect control and ±100 the full control effect
HCMV inh: qHTS Assay for inhibitors of the human cytomegalovirus (HCMV); hit rate 4.5% among 410,000; AID 1259415, 2018; HFF cells, HCMV-luciferase reporter, 72 h; stronger effect = lower value; activity change, negative = inhibition, % at 57.5 µM; in the data active means activity change below about -60%; inconclusive means no clear call, values can overlap the other calls; inactive means above about -39%; further: on the % scale 0 is the no-effect control and ±100 the full control effect
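Steps: HFFs plated, 16 h 37C; compounds added; HCMV-luciferase added to MOI 1 PFU/cell; 72 h 37C; OneGlo reagent, 5 min room temperature; luminescence read, normalized to controls.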
HCV inh: qHTS Assay for Inhibitors of Hepatitis C Virus (HCV) | Huh7.5.1 HCVcc-Cre infection, luciferase reporter, 44 h | Potency, µM (top dose mostly 41.8 µM), for inactives: at the top dose activity change, negative = inhibition, hits mostly inhibitors | hit rate 3.4% among 340,000 | AID 651820, 2012; active means well fitted inhibition curve with a large enough effect; inconclusive means small, poorly fitted or top-dose-only effect, or another doubt; inactive means no such curve, though single readings can be large or run the other way; further: potency means the concentration at half of the fitted maximal effect; on the % scale 0 is the no-effect control and ±100 the full control effect
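Cells (1,000/well) were plated 4 h before compound, then infected with HCVcc-Cre virus (~0.5 moi). After 44 h further culture, infection was read as luciferase luminescence following a 15 min substrate incubation at room temperature.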
SARS PLpro yeast: qHTS of Yeast-based Assay for SARS-CoV PLP; S. cerevisiae expressing SARS-CoV PLpro, growth rescue; Potency, µM (top dose mostly 32.9 µM), inactives show top-dose activity, positive = growth rescue, actives largely listed as activators; hit rate 0.19% among 330,000; AID 485353, 2010; calls by dose curve; further: potency means the concentration at half of the fitted maximal effect; 0% is about no effect; nearly all actives have a fitted effect of over 55% in size
LASV entry inh: qHTS for Inhibitors of binding or entry into cells for Lassa Virus. Potency, µM (doses to about 37.9 µM), inactives show at the top dose activity change, negative = inhibition, actives largely listed as inhibitors. hit rate 1.2% among 300,000. Lassa virus pseudotype entry inhibition, cell reporter; calls by dose curve; tested in HEK293 cells; further: potency means the concentration at half of the fitted maximal effect; on the % scale 0 is the no-effect control and ±100 the full control effect; nearly all actives have a fitted effect of over 50% in size
Starred values were filed as active, the others as inactive; u = inconclusive; x = no result given; ! = not confirmed by another sample; [ ] = dose if it differs, or a comment. Shown are actives, neighbours in structure and some others; about 8% of the full set was active somewhere.

SMILES | FMDV inh | MARV entry inh | HCMV inh | HCV inh | SARS PLpro yeast | LASV entry inh
Cc1ccc(CNC(=O)c2cccc3c2C(=O)c2ccc(N4CCOCC4)cc2S3(=O)=O)cc1 | 0% | 5% | -14 | 10% | 6% | x
COc1cc(OC)c(/C=N/NC(=O)c2ccc(NC(C)=O)cc2)cc1Br | 5% | u | -22 | -6% | 0% | 11%
CCOc1ccc(NC(=O)Cn2nc(Cc3cccnc3)c3ccccc3c2=O)cc1 | -19% | 7%[46.1 µM] | u | x | x | 14%[46.1 µM]
COc1ccc(NC(=S)N(CCc2c(C)[nH]c3ccccc23)Cc2ccco2)cc1 | -9% | 13µM* | u | -10% | 4% | u
CC(C)(C)c1ccc(C(=O)c2c[nH]c(C(=O)NCc3cccnc3)c2)cc1 | 0% | u | -7 | -5% | 10% | 3%
COc1ccc(-c2csc(N(CCCN(C)C)C(=O)c3ccccc3F)n2)cc1 | 22% | x | -11 | u | 2% | x
CCc1ccc(CN(Cc2cn[nH]c2-c2ccc(OC)cc2)C(=O)Nc2cc(Cl)ccc2OC)cc1 | u | -23%[46.1 µM] | -35 | x | x | 0%[46.1 µM]
CCCc1cc(=O)[nH]c(Nc2ccc(C)c(O)c2)n1 | 0% | 2%[46.1 µM] | 2 | x | x | 4%[46.1 µM]
O=C(c1ccc(F)cc1F)N1CCN(c2ncccn2)CC1 | -15% | 2% | 2 | 18% | 5% | 0%
O=C1NC(c2ccccc2)=C(c2nc3ccccc3s2)C(c2ccc(F)cc2)N1 (stereo not given) | 22µM* | 23µM* | -27 | u | -9% | u
COc1ccc(-c2ccc(=O)n(Cc3cccc([N+](=O)[O-])c3)n2)cc1 | u | x | -38 | 11µM* | -6% | x
COC(COC(N)=O)C1=C(N2CC2)C(=O)C(C)=C(N2CC2)C1=O (stereo not given) | -1% | u | -5 | 0.56µM* | x | 1.3µM*
COc1ccc(OC)c(CNS(=O)(=O)c2ccc3c(c2)CCCN3C(C)=O)c1 | 13% | x | -22 | x | x | -13%[46.1 µM]
Cc1ccc(CSc2cn(CC(=O)N3CCCC3)c3ccccc23)cc1 | 21% | x | -9 | x | x | -14%[46.1 µM]
COc1ccc(C2=NOC(C(=O)NCc3ccc(F)cc3)C2)cc1OC (stereo not given) | -19% | u | u | u | 3% | 0.82µM*
COc1cc(C(=O)Nc2ccc3c(c2)ncn3C(C)(C)C)cc(OC)c1OC | 11% | x | 53 | 13µM* | -10% | x
Cc1cc(NC(=O)C2CCN(S(=O)(=O)c3c(C)noc3C)CC2)ccc1Br | u | 18%[46.1 µM] | -61*! | -9% | 2% | 4%[46.1 µM]
Cc1ccc(-n2cccc2C(=O)NS(=O)(=O)c2ccc(C)cc2)cc1 | -1% | x | 68 | -7% | -2% | x
O=C(Nc1ccc(S(=O)(=O)N2CCc3ccccc32)cc1)c1ccco1 | u | -21% | -81* | 8.9µM* | 4% | 7.3µM*
COC(=O)c1cc(=O)n(CCc2ccccc2F)c(=Nc2ccc(F)c(Cl)c2)s1 | 16µM* | -6% | u | 7.9µM* | -2% | x
Cc1ccccc1OCc1ccc(-c2nc(C#N)c(NCCCN(C)C)o2)o1 | -3% | u | u | x | x | 1%[46.1 µM]
CC(CN1CCN(C)CC1)OC(=O)c1ccccc1 (stereo not given) | 10% | 5% | 4 | 9% | -1% | 6%
COC(=O)C1=C(C)N(c2ccc(Cl)cc2)/C(=C/c2ccc(O)cc2)C1=O | 25µM* | u | -20 | u | 0% | -20%
COc1ccc(-c2nnc3sc(COc4ccccc4)nn23)cc1 | 15% | 16% | 6 | -13% | -1% | -6%
COc1cc(CNc2ccc3[nH]c(=O)[nH]c3c2)cc(Br)c1OCC(=O)NC(C)(C)C | u | -24% | -71* | u | 2% | -1%
SMILES | FMDV inh | MARV entry inh | HCMV inh | HCV inh | SARS PLpro yeast | LASV entry inh
CN(C)c1ccc(-c2n(C)c3ccccc3[n+]2C)cc1 | x | u | -97* | 8.9µM* | 25% | u
COc1cc(NC(=O)CCc2c(C)nc3c4c(C)cc(C)nc4nn3c2C)cc(OC)c1 | u | -4%[46.1 µM] | -36 | x | x | 9%[46.1 µM]
CCCSc1nc(-c2ccccc2)cc(C(F)(F)F)c1C#N | -20% | -5% | u | u | -5% | 6%
CCCCOC(=O)c1ccc(NC(=O)CC2NCCNC2=O)cc1 (stereo not given) | 17% | 16%[46.1 µM] | 30 | x | x | -14%[46.1 µM]
COc1ccc2[nH]cc(CCN=C(NC(=O)c3ccccc3C)Nc3nc(C)cc(C)n3)c2c1 | -26% | u | u | x | x | u
COc1ccc(/C=C/C(=O)N2CCN(c3ccccc3)CC2)cc1S(=O)(=O)N1CCOCC1 | 14µM* | -16%[46.1 µM] | u | 32µM* | 2% | u
Cc1cc[n+](-c2[nH]c(=O)sc2/C=N/NC([S-])=Nc2ccccc2)cc1 | -11% | u | -61* | u | -72% | 5%
CCOC(=O)N1CCN(S(=O)(=O)c2ccc(OCC(=O)OC)cc2)CC1 | x | -2% | -78* | 16% | -3% | 9%
N/C(=N\OC(=O)c1cccc(Br)c1)c1ccccc1 | 16% | u | 264 | 11µM* | 0% | 6%
Cc1ccc(SCC(=O)Nc2ccc(-c3nnc(-c4ccco4)o3)cc2)cc1 | 16% | u | 32 | 11µM* | 0% | u
COc1cccc(-c2nc3ccc([N+](=O)[O-])cc3o2)c1 | 82% | u | -79* | 27% | 0% | u
O=C(CCc1ccc(S(=O)(=O)NC2CCCCC2)cc1)N(Cc1ccccc1)Cc1ccccc1 | 32% | 13µM* | u | u | -20% | u
CC(C)CCn1c(=O)c(C(=O)Nc2ccccc2S(N)(=O)=O)c(O)c2ccccc21 | -4% | u | -97* | u | -6% | u
CCn1nc(NC(=O)c2cccs2)c2cc3ccccc3nc21 | -14% | x | -14 | 25µM* | 8% | x
CCOCCCNc1ncnc2c1[nH]c1ccccc12 | u | u | -62* | u | -1% | u
Cc1nc2nc(NCc3ccc(Cl)cc3)[nH]n2c(=O)c1Cc1ccccc1 | -18% | 9%[46.1 µM] | -8 | x | x | -22%[46.1 µM]
COc1cccc(NC(=O)Cn2c(=O)n(-c3ccc(C)cc3)c(=O)c3ccccc32)c1 | -11% | u | u | x | x | -25%[46.1 µM]
COc1ccc(C(=O)Oc2cccc(Nc3ncnc4ccccc34)c2)cc1OC | 20µM* | u | -18 | u | -15% | u
CCC(C)c1ccc(C(C)NC(=S)NCc2ccc(F)cc2)cc1 (stereo not given) | u | u | -67* | 7.1µM* | 15% | u
CCOc1ccc(OCC)c(NC(=O)CN(C)S(=O)(=O)c2ccc3[nH]c(=O)oc3c2)c1 | -32% | x | -24 | x | x | -20%[46.1 µM]
CCOc1ccc(CCNc2ncnc3onc(-c4ccc(Cl)cc4)c23)cc1OCC | u | 7.9µM* | -26 | x | x | u
Cc1cccn2c(=O)c(/C=C(\C#N)C(=O)NC3CCS(=O)(=O)C3)c(Oc3ccccc3Cl)nc12 (stereo not given) | 20µM* | u | 59 | -15% | 0% | -11%[46.1 µM]
